Laboratory results reported in PubChem BioAssay.
Results filed as inconclusive are left out. The source made the active and inactive calls.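 Rule for the calls, unless noted: active = efflux inhibition above 0.42, the validation set average plus 4 SD; inconclusive = no clear call, values can overlap the other calls; inactive = the rest.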

Legend:
[1] = rapamycin-like changes in RPL19A-GFP expression – cell-based, S. cerevisiae, multiplex flow cytometry, primary screen (AID 1862; in the data active = percent of DMSO control GFP below about 86%;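 note: lower values mimic rapamycin by blocking the RPL19A rise seen in DMSO cells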); details: S. cerevisiae RPL19A-GFP strain, flow cytometry fluorescence, 3 h; at 10 µM; stronger effect = lower value
[2] = TOR pathway GLN3 branch reporter MEP2-GFP changes – S. cerevisiae, multiplex flow cytometry, primary screen (AID 1867;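 active = GFP response, as percent of the DMSO control, above the screen-wide mean plus 3 SD, about 139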;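 note: median GFP channel fluorescence of barcode-gated MEP2-GFP cells measured by flow cytometry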); details: S. cerevisiae MEP2-GFP strain, 3 h, at 10 µM, stronger effect = higher value, 100% means same as DMSO wells
[3] = TOR pathway RTG branch CIT2 reporter changes – S. cerevisiae, GFP fusion, multiplex flow cytometry, primary screen (AID 1870;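 active = percent response above a set limit, the screen-wide mean plus 3 SD, cut at about 130% in these data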;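 note: barcoded CIT2-GFP strain pooled with four other GFP strains with rapamycin as positive control; median GFP fluorescence per well over plate mean of DMSO wells so 100% = DMSO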); details: S. cerevisiae CIT2-GFP expression, 3 h, at 10 µM, stronger effect = higher value
[4] = TOR pathway LAP4-GFP level changes – S. cerevisiae, multiplex flow cytometry, primary screen (AID 1873;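 active = GFP signal, as percent of the solvent control, above the screen mean plus 3 SD, about 149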); details: S. cerevisiae LAP4-GFP expression, 3 h, at 10 µM, stronger effect = higher value
[5] = reduced mouse 2C T cell binding to pMHC/ICAM-1 vesicles – MLPCN validation set, flow cytometry, LFA-1/ICAM-1 modulator project, pilot screen (AID 2523;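 active = response below a set limit, under 55% cells CD8-positive and vesicle-bound, and CD8 cells' 90th-percentile brightness under 279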;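 for vesicle binding response: mean PE anti-B7-1 fluorescence of CD8+ cells relative to row control; 100% = QL9-loaded vesicles with DMSO vehicle in the same plate row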); details: 2C mouse CD8+ T cells, at 7 µM, stronger effect = lower value; double positive events: measured here: CD8+/vesicle+ event percentage
[6] = target: Integrin beta-1 (Homo sapiens) + Integrin alpha-4 (Homo sapiens) (UniProt P13612+P05556); assay: alpha4beta1 integrin LIBS antibody binding reduction – U937 cells, HUTS-21 mAb, flow cytometry, validation set, VLA-4 allosteric modulator project, pilot screen (AID 2674;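 active = inhibition above 50%, about 3 SD of the validation set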;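 note: antibody binding induced by the VLA-4 ligand LDV present at three times its Kd; 0% = LDV ligand with antibody and no compound and 100% = antibody without LDV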); details: HUTS-21 LIBS mAb binding, at 6.7 µM, stronger effect = higher value, binding induced by LDV ligand
[7] = calorie-restriction mimetic ROS inhibitors, yeast – validation compound set, pilot screen (AID 2706;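 active = superoxide response below 65% of plate, a cut near 3 SD across the whole screen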;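 note: yeast exposed to compound for one week at 30 degrees C before staining; 100% = mean of all compound wells on the same plate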); details: S. cerevisiae aging, superoxide DHE fluorescence; at 10 µM, stronger effect = lower value
[8] = target: Beta-adrenergic receptor kinase 1 (Homo sapiens) (UniProt P25098); assay: GRK2 binders displacing RNA aptamer, biochemical, validation, human GRK2, bead flow cytometry (AID 488806;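 active = aptamer binding inhibition above 30%, about 3 SD of noise from non-fluorescent compounds; inactive = inhibition at or below 30%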); details: bead-bound GRK2, FAM-aptamer displacement, at 10 µM, stronger effect = higher value
[9] = target: Beta-2 adrenergic receptor (Homo sapiens) (UniProt P07550); assay: agonist-induced loss of surface beta2AR – cell-based, FAP fluorogen, flow cytometry, validation set, pilot screen (AID 504459;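 active = percent response above 42, roughly 3 SD of non-fluorescent test compounds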;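 note: agonist-driven loss of surface beta2AR via internalization measured by FAP dye flow cytometry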); details: Am2.2-beta2AR cells, at 10 µM, stronger effect = higher value
[10] = target: AP-2 complex subunit beta (Homo sapiens) (UniProt P63010); assay: beta-arrestin/AP2 interaction blockers – biochemical, validation set, GST-AP2 beads, flow cytometry, pilot screen (AID 504541;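 active = inhibition above 54%, about 3 SD of non-fluorescent compounds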;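 note: AP2 carries R879A mutation and is captured from E. coli lysate; bead-bound FITC arrestin peptide fluorescence measuring arrestin peptide binding to AP2; 0% = DMSO wells and 100% = excess unlabeled arrestin peptide control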); details: FITC arrestin peptide, at 10 µM, stronger effect = higher value, AP2 beta2 appendage fragment, R879A mutant
[11] = cytosolic pH regulators acting via V-ATPase – S. cerevisiae, pHLuorin, HTS validation (AID 504600; in the data active = response above about 15%;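 note: plate controls were DMSO for no effect and reference compound for full effect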); details: V-ATPase proton transport, at 10 µM, stronger effect = higher value
[12] = tested on: anti-desmoglein-3 scFv antibody binding to human DSG3; assay: blockers of pathogenic pemphigus antibody–desmoglein-3 binding – biochemical, validation compound set, bead-based, flow cytometry, pilot screen (AID 588368;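 active = binding below the plate cutoff, the plate median minus 3 SD, with a reading above zero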;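 note: signal is the median channel fluorescence of bead-bound GFP antibody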); details: Protein G beads, DSG3-Fc, scFv-GFP binding, at 10 µM, stronger effect = lower value
[13] = Nile Red efflux blockade in pump-expressing yeast – validation compound set, multiplex, phenotypic, pilot screen (AID 588506);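 note: Nile Red retained in cells so higher fluorescence means more efflux inhibition; 0 = negative control wells and 1 = enniatin B 25 µM full block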; details: S. cerevisiae pump-expressing triplex, Nile Red efflux flow cytometry; at 10 µM; stronger effect = higher value; the pumps come from Candida albicans
[14] = target: ATP-binding cassette sub-family B member 6 (Homo sapiens) (UniProt Q9NP58); assay: blockers of ABCB6-driven porphyrin uptake – K562-ABCB6 cells, flow cytometry, validation set, pilot screen (AID 588550;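 active = inhibition above the screen-wide mean plus 3 SD, about 51%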;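 note: 0% = DMSO wells and 100% = benzethonium chloride 70 µM positive control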); details: K562-ABCB6 porphyrin accumulation, 1 h, at 10 µM, stronger effect = higher value
[15] = AML differentiation inducers, ER-HoxA9 marrow cells – cell-based, GFP/MAC1 double positive, flow cytometry, validation set, primary screen (AID 588685;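 active = differentiation response of at least 50%, scaled between solvent and reference control, from cells with both markers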;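 note: compound exposure lasts four days before antibody staining and flow analysis; 0% = DMSO wells and 100% = 5 µM fulvestrant positive control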); details: stronger effect = higher value, normalized: vehicle 0, fulvestrant 100
[16] = yeast AGP1-GFP level changes, GLN3 branch – cell-based, multiplex flow cytometry, S. cerevisiae, primary screen (AID 1887;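 active = GFP signal above the screen-wide mean plus 3 SD, that is over about 124.5% of the solvent control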;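 note: AGP1-GFP fusion strain of S. cerevisiae within a five-strain barcoded multiplex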); details: 3 h, at 10 µM, stronger effect = higher value

Sequence of AP-2 complex subunit beta (Homo sapiens) (P63010 whole entry, looked up, the tested form may be a part, one chain of several): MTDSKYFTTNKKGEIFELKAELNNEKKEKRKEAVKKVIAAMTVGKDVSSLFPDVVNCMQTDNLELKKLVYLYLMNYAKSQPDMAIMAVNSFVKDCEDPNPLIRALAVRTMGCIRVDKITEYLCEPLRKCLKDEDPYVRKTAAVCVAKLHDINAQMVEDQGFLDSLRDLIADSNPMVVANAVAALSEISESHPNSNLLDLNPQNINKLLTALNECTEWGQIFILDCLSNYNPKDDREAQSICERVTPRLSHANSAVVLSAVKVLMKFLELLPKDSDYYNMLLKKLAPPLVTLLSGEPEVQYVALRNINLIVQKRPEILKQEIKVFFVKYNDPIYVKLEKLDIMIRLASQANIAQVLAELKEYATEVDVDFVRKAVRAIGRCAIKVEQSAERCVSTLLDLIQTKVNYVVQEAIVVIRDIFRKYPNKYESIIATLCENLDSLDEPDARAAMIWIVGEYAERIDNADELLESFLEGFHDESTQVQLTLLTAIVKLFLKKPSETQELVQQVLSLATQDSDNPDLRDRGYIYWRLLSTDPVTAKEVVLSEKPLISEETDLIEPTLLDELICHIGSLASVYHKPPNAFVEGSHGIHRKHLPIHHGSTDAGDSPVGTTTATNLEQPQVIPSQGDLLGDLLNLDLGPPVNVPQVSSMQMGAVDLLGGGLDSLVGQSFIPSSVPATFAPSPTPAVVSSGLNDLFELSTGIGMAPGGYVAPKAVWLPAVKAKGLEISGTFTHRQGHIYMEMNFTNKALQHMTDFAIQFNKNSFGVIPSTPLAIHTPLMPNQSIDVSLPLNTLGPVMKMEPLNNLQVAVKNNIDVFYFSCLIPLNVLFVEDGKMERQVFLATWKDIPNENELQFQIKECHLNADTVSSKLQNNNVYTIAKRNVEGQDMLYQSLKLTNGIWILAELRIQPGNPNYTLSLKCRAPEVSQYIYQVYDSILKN
Sequence of Beta-adrenergic receptor kinase 1 (Homo sapiens) (P25098 whole entry, looked up): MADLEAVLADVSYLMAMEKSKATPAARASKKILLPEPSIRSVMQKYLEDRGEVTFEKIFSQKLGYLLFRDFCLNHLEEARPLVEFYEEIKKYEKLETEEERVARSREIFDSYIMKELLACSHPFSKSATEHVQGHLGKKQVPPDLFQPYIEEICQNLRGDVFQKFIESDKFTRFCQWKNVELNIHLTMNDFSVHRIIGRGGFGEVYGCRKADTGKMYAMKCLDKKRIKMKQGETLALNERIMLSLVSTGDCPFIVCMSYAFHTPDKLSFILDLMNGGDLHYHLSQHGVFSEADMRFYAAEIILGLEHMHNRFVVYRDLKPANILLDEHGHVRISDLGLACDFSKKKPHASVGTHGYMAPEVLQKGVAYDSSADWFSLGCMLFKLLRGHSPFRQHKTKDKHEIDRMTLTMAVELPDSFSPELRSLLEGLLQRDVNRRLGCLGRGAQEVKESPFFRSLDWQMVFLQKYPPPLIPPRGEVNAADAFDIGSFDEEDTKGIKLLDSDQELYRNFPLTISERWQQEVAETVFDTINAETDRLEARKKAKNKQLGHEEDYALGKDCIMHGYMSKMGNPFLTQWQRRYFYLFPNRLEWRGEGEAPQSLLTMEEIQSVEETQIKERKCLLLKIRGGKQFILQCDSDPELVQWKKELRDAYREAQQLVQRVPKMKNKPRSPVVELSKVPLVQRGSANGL
Sequence of Beta-2 adrenergic receptor (Homo sapiens) (P07550 whole entry, looked up): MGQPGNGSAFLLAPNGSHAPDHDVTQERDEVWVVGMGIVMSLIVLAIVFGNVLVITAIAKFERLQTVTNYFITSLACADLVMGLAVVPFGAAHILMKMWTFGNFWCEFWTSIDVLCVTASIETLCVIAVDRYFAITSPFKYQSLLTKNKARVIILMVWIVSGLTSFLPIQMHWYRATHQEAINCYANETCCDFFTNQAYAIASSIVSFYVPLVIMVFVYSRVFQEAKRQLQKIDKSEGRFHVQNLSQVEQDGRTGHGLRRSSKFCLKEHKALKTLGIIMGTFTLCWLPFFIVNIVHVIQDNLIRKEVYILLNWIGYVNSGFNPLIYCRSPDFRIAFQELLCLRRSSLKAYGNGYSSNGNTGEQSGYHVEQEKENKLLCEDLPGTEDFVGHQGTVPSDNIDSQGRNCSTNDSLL
Sequence of ATP-binding cassette sub-family B member 6 (Homo sapiens) (Q9NP58 whole entry, looked up): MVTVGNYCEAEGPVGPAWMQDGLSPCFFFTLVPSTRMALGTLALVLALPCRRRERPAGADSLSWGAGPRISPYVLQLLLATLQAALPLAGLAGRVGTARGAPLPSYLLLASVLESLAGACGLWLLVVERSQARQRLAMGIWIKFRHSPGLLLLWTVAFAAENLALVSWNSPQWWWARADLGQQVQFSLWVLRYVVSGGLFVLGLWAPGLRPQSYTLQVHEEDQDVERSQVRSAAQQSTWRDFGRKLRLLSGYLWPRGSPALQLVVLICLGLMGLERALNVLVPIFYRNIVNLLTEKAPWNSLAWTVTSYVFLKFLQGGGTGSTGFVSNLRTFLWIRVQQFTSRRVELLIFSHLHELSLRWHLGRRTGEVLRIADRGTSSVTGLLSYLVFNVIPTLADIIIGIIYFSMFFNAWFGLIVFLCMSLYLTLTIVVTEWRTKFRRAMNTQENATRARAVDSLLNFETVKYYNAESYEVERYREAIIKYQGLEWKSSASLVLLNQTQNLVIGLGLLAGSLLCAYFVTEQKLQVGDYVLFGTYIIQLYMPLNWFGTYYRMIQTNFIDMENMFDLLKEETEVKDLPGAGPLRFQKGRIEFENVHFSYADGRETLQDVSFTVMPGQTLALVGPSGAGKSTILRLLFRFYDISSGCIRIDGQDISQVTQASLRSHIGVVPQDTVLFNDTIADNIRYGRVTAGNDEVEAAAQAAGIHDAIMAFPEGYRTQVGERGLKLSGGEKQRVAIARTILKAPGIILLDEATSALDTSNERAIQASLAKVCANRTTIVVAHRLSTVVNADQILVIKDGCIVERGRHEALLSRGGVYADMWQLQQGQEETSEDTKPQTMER
Sequence of Integrin beta-1 (Homo sapiens) + Integrin alpha-4 (Homo sapiens) (P05556 whole entry, looked up): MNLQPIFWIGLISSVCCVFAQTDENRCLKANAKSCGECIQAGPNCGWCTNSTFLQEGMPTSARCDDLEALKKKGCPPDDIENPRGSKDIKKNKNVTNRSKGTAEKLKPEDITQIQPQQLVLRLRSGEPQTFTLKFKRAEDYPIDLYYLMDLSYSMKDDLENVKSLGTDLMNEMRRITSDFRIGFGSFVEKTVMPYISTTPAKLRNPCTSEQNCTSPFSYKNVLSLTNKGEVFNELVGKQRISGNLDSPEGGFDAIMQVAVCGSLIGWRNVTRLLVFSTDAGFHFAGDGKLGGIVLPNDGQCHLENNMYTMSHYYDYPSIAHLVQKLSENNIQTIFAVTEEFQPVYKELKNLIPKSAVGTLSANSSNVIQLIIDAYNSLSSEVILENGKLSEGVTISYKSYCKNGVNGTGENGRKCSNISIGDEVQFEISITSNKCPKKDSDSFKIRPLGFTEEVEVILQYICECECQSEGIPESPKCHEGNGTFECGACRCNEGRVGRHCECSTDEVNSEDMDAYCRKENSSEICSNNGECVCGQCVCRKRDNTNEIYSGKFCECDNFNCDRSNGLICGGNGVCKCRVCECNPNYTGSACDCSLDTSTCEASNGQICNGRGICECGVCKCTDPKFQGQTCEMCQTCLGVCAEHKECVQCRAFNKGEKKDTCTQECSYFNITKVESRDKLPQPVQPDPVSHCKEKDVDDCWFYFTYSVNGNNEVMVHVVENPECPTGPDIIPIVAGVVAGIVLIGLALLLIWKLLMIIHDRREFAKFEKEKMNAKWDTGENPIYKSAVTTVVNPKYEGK
Sequence of Integrin beta-1 (Homo sapiens) + Integrin alpha-4 (Homo sapiens) (P13612 whole entry, looked up): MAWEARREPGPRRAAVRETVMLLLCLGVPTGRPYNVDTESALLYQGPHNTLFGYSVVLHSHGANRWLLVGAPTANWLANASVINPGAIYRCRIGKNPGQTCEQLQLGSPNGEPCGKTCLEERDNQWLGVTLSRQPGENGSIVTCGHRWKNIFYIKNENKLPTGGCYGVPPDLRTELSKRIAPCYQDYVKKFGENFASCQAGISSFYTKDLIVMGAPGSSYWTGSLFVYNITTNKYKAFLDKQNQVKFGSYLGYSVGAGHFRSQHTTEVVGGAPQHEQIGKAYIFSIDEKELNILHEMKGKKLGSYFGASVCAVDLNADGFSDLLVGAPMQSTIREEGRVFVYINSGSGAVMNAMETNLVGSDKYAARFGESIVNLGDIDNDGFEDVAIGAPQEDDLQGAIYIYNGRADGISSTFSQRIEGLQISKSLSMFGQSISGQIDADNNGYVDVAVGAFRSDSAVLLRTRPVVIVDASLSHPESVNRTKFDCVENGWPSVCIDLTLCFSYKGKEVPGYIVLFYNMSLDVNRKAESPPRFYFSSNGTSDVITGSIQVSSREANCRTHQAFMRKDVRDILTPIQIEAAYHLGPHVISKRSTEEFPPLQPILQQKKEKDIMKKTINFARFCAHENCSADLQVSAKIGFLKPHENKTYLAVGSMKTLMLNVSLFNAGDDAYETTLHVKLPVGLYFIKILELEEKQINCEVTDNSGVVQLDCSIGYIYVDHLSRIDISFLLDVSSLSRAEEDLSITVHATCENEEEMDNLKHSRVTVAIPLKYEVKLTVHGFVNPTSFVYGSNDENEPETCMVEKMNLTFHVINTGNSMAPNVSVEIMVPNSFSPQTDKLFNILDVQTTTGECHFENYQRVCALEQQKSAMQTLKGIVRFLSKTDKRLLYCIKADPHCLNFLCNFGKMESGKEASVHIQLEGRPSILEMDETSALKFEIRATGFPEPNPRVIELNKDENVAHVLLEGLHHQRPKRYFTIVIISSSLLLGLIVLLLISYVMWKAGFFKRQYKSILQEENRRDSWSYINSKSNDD

O=C(OCC1OC2OC3(CCCCC3)OC2C2OC3(CCCCC3)OC12)c1ccccc1 (centres undefined)
inactive: percent of DMSO control GFP [1] 90.9% | GFP response vs DMSO [2] 104% | percent response of DMSO control [3] 116% | GFP response vs DMSO [4] 76.5% | vesicle binding response [5] 154% | inhibition [6] 5.49% | superoxide response (% of plate) [7] 102% | aptamer binding inhibition [8] 5% | response [9] 11.7% | inhibition [10] 5.67% | response [11] 1.42% | binding (% of control) [12] 128% | efflux inhibition (fraction of control) [13] 0.09 | inhibition [14] 5% | differentiation response [15] -0.82%
60.9%: double positive events [5]

CC1CNCCN1S(=O)(=O)c1cccc2cnccc12 (centres undefined)
inactive: percent of DMSO control GFP [1] 95% | percent response of DMSO control [3] 104% | GFP response vs DMSO [4] 111% | GFP response, % of DMSO [16] 91.3% | vesicle binding response [5] 918% | inhibition [6] 17.2% | superoxide response (% of plate) [7] 91.3% | aptamer binding inhibition [8] 3% | response [9] -6.28% | inhibition [10] -9.84% | response [11] 1.37% | binding (% of control) [12] 96.3% | efflux inhibition (fraction of control) [13] -0.07 | inhibition [14] 2% | differentiation response [15] 14.9%
62.9%: double positive events [5]

Nc1c2c(nc3ccccc13)CCCC2
68.9%: double positive events [5]
inactive: percent of DMSO control GFP [1] 89.5% | GFP response vs DMSO [2] 112% | percent response of DMSO control [3] 99.2% | GFP response vs DMSO [4] 69.9% | vesicle binding response [5] 258% | inhibition [6] 1.61% | superoxide response (% of plate) [7] 105% | aptamer binding inhibition [8] 2% | response [9] -14.3% | inhibition [10] 3.69% | response [11] 7.21% | binding (% of control) [12] 104% | efflux inhibition (fraction of control) [13] 0.05 | inhibition [14] 11% | differentiation response [15] -5.73%

COC(=O)c1ccc(CC(=O)c2ccc(O)cc2O)o1
active: response [11] 18.1%
72.3%: double positive events [5]
inactive: percent of DMSO control GFP [1] 93.5% | GFP response vs DMSO [2] 119% | percent response of DMSO control [3] 91.3% | GFP response vs DMSO [4] 79.8% | vesicle binding response [5] 248% | inhibition [6] -32.3% | superoxide response (% of plate) [7] 93.2% | aptamer binding inhibition [8] 4% | response [9] 7.39% | inhibition [10] 5.21% | binding (% of control) [12] 109% | efflux inhibition (fraction of control) [13] -0.24 | inhibition [14] -45% | differentiation response [15] 4.91%

Cc1c(OC(=O)CNC(=O)OC(C)(C)C)ccc2c3c(c(=O)oc12)CCC3
60.3%: double positive events [5]
inactive: percent of DMSO control GFP [1] 93.3% | GFP response vs DMSO [2] 123% | percent response of DMSO control [3] 90% | GFP response vs DMSO [4] 80.3% | vesicle binding response [5] 210% | inhibition [6] 9.37% | superoxide response (% of plate) [7] 101% | aptamer binding inhibition [8] -1% | response [9] -1.96% | inhibition [10] 4.15% | response [11] 0.35% | binding (% of control) [12] 107% | efflux inhibition (fraction of control) [13] 0.01 | inhibition [14] 1% | differentiation response [15] 0%

O=C(CCCCCCCC(=O)c1ccccc1)c1ccccc1
inactive: percent of DMSO control GFP [1] 98.2% | percent response of DMSO control [3] 98.6% | GFP response vs DMSO [4] 105% | GFP response, % of DMSO [16] 96.9% | vesicle binding response [5] 189% | inhibition [6] -5.89% | superoxide response (% of plate) [7] 95.3% | aptamer binding inhibition [8] 7% | response [9] 9.71% | inhibition [10] -3.86% | response [11] -4.73% | binding (% of control) [12] 98.9% | efflux inhibition (fraction of control) [13] -0.13 | inhibition [14] 7% | differentiation response [15] 5.6%
62.1%: double positive events [5]

NS(=O)(=O)c1cc2c(cc1Cl)NC(CSCc1ccccc1)=NS2(=O)=O
active: vesicle binding response [5] 27.2%
inactive: percent of DMSO control GFP [1] 97% | GFP response vs DMSO [2] 119% | percent response of DMSO control [3] 118% | GFP response vs DMSO [4] 84.2% | inhibition [6] -6.15% | superoxide response (% of plate) [7] 95.7% | aptamer binding inhibition [8] 2% | response [9] 5.55% | inhibition [10] -7.6% | response [11] 0.08% | binding (% of control) [12] 103% | efflux inhibition (fraction of control) [13] -0.24 | inhibition [14] 3% | differentiation response [15] 13.9%
40.1%: double positive events [5]

CNCCCN1c2ccccc2CCc2ccccc21
71.5%: double positive events [5]
inactive: percent of DMSO control GFP [1] 93.3% | GFP response vs DMSO [2] 111% | percent response of DMSO control [3] 92.6% | GFP response vs DMSO [4] 78.7% | vesicle binding response [5] 231% | inhibition [6] 16.2% | superoxide response (% of plate) [7] 81.9% | aptamer binding inhibition [8] -1% | inhibition [10] -10.5% | response [11] 0.46% | binding (% of control) [12] 109% | efflux inhibition (fraction of control) [13] -0.38 | inhibition [14] 9% | differentiation response [15] 9.83%

CC(=O)OC[C@H]1O[C@@H](n2ncc(=O)[nH]c2=O)[C@H](OC(C)=O)[C@@H]1OC(C)=O
inactive: percent of DMSO control GFP [1] 94.8% | GFP response vs DMSO [2] 114% | percent response of DMSO control [3] 119% | GFP response vs DMSO [4] 78.1% | inhibition [6] 5.49% | superoxide response (% of plate) [7] 105% | aptamer binding inhibition [8] 6% | response [9] -6.75% | inhibition [10] -6.69% | response [11] -0.17% | binding (% of control) [12] 109% | efflux inhibition (fraction of control) [13] -0.13 | inhibition [14] -40% | differentiation response [15] 20.5%
active: vesicle binding response [5] 78.5%
53.4%: double positive events [5]

CC12CCC(C(=O)N3CCCCC3)([C@H](Br)C1=O)C2(C)C (some centres undefined)
65.8%: double positive events [5]
inactive: percent of DMSO control GFP [1] 90.6% | GFP response vs DMSO [2] 119% | percent response of DMSO control [3] 101% | GFP response vs DMSO [4] 78.7% | vesicle binding response [5] 272% | inhibition [6] 8.4% | superoxide response (% of plate) [7] 101% | aptamer binding inhibition [8] -1% | response [9] -6.79% | inhibition [10] -4.61% | response [11] 0.52% | binding (% of control) [12] 98.5% | efflux inhibition (fraction of control) [13] -0.13 | inhibition [14] 11% | differentiation response [15] -1.64%
